The text below walks through data of PubChem BioAssay (Tox21).

A number with no mark means an inactive call. Results filed as inconclusive are left out. The source made the active and inactive calls. Unless noted, calls follow the shape of the dose curve; as a rule, active = well fitted curve in the direction sought with a large enough effect in the repeat runs; inconclusive = weak or mixed curves; inactive = no such curve, though single readings can be large; an effect the other way counts as inactive or inconclusive.

Test [1] can be described thus: qHTS assay to test for compound auto fluorescence at 535 nm (green) in HEK293 cells (AID 720680). A general note: Quantitative high-throughput screening tests each substance at several concentrations.
Test [2] in a line: qHTS assay to test for compound auto fluorescence at 460 nm (blue) in HEK293 cell free culture (AID 720681). Also: potency is read from the fitted curve at half-maximal effect. In outline:
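Blue fluorescence (Ex 405/Em 460 nm, triamterene-equivalent) was read immediately after pin transfer of compound or DMSO into medium (DMEM, 10% FBS) without cells.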

Test [3] in a line: qHTS assay to test for compound auto fluorescence at 535 nm (green) in HEK293 cell free culture (AID 720682). Summed up: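 Cell-free medium (DMEM, 10% FBS) receives compound or DMSO by pintool. Plate read directly at Ex 485/Em 535 nm. Signal converted to fluorescein equivalency.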
A short description of test [4]: qHTS assay to test for compound auto fluorescence at 590 nm (red) in HEK293 cell free culture (AID 720683). In outline:
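Red-channel autofluorescence of compounds in culture medium (DMEM, 10% FBS), no cells, measured at 540/590 nm. Rose Bengal sodium is the reference fluorophore for equivalence.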

The nature of test [5]: qHTS assay to test for compound auto fluorescence at 460 nm (blue) in HepG2 cell free culture (AID 720685). Also: potency is read from the fitted curve at half-maximal effect. In outline:
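Cell-free plates of MEM plus 10% FBS received 23 nL compound or DMSO vehicle; blue-channel (405/460 nm) intensity scored against triamterene as reference fluorophore.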

The nature of test [6]: qHTS assay to test for compound auto fluorescence at 535 nm (green) in HepG2 cell free culture (AID 720686).
A short description of test [7]: qHTS assay to test for compound auto fluorescence at 460 nm (blue) in HepG2 cells (AID 720687). Also: potency is read from the fitted curve at half-maximal effect. Summed up: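 Blue-channel autofluorescence (Ex/Em 405/460 nm, triamterene-equivalent) was measured after 1 hr compound exposure at 37 C, 5% CO2. Cells were HepG2, plated overnight at 37 C in MEM plus 10% FBS.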
Test [8] deals with Glucocorticoid receptor (Homo sapiens) (UniProt P04150). Kind of test: qHTS assay to identify small molecule agonists of the glucocorticoid receptor (GR) signaling pathway (AID 720691; active = well fitted activation curve with a large enough effect in the signal ratio in the repeat runs, not every such curve was filed as active; the % refers to the signal ratio). Summed up: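 Compounds in DMSO, alongside positive controls, were added to GR-bla HeLa reporter cells and incubated 18 h at 37 C; GRE-driven beta-lactamase was detected by fluorescence after 2 h with FRET substrate at room temperature.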

For test [9] the target is unchanged. Kind of test: qHTS assay to identify small molecule antagonists of the glucocorticoid receptor (GR) signaling pathway (AID 720692; active = well fitted inhibition curve with a large enough effect in the signal ratio in the repeat runs, not every such curve was filed as active; the % refers to the signal ratio). In outline: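 In a 1536-well cell format, compounds were added 4 h after seeding GR-bla HeLa cells, together with dexamethasone at 5 nM final; reporter activity was measured by FRET-substrate fluorescence following 18 h at 37 C.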

Test [10] in a line: qHTS assay to identify small molecule antagonists of the glucocorticoid receptor (GR) signaling pathway - cell viability counter screen (AID 720693). Also: nearly all actives have a fitted effect of over 55% in size.
Test [11] in a line: qHTS assay for identifying genotoxic compounds that show differential cytotoxicity against isogenic chicken DT40 cell lines with known DNA damage response pathways - wild type cell line (AID 743012). Also: nearly all actives have a fitted effect of over 60% in size. Also: potency is read from the fitted curve at half-maximal effect. Summed up:
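Viability of DNA repair-proficient chicken DT40 cells was assessed by CellTiter-Glo luminescence following 40 h compound exposure at 37 C/5% CO2.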

Test [12] in a line: qHTS assay for identifying genotoxic compounds that show differential cytotoxicity against isogenic chicken DT40 cell lines with known DNA damage response pathways - Rev3 mutant cell line (AID 743014). Also: nearly all actives have a fitted effect of over 55% in size. Also: potency is read from the fitted curve at half-maximal effect.
Test [13] in a line: qHTS assay to identify small molecule antagonists of the androgen receptor (AR) signaling pathway - cell viability counter screen (AID 743033; also: nearly all actives have a fitted effect of over 45% in size).
A short description of test [14]: qHTS assay to identify small molecule antagonists of the androgen receptor (AR) signaling pathway using the MDA cell line - cell viability counter screen (AID 743041; also: nearly all actives have a fitted effect of over 45% in size). Summed up: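 Using the breast carcinoma line MDA-kb2 AR-luc, test chemicals were co-incubated with R1881 for 16 h; CellTiter-Fluor reagent, added at 15.5 h, provided a fluorescence measure of live cells.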

Test [15] concerns the target Androgen receptor (Homo sapiens) (UniProt P10275). Kind of test: qHTS assay to identify small molecule antagonists of the androgen receptor (AR) signaling pathway (AID 743035; active = well fitted inhibition curve with a large enough effect in the signal ratio in the repeat runs, not every such curve was filed as active; the % refers to the signal ratio). Summed up:
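Reporter HEK293 cells were exposed to compounds and R1881 overnight (16 h, 37C); beta-lactamase activity was then quantified by FRET fluorescence.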

The target is the same in test [16]. Kind of test: qHTS assay to identify small molecule agonists of the androgen receptor (AR) signaling pathway (AID 743036; active = well fitted activation curve with a large enough effect in the signal ratio in the repeat runs, with a control signal flat, not every such curve was filed as active; the % refers to the signal ratio). In outline: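 AR-bla HEK293 cells, 2,000/well; 4 h preincubation 37C/5% CO2; compound (DMSO) 16 h at 37C; LiveBLAzer B/G FRET substrate 2 h RT; fluorescence intensity read-out.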
For test [17] the target is unchanged. Kind of test: qHTS assay to identify small molecule agonists of the androgen receptor (AR) signaling pathway using the MDA cell line (AID 743040; also: nearly all actives have a fitted effect of over 20% in size; also: potency is read from the fitted curve at half-maximal effect). In outline: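 Stable MMTV-luciferase reporter in MDA-kb2 cells; note the promoter carries GR as well as AR response elements. 16 h compound treatment, 37C, 0% CO2; ONE-Glo luminescence endpoint.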
The target is the same in test [18]. Kind of test: qHTS assay to identify small molecule antagonists of the androgen receptor (AR) signaling pathway using the MDA cell line (AID 743042; also: nearly all actives have a fitted effect of over 55% in size). Summed up: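 Antagonist mode: compounds plus R1881 agonist added to MDA-kb2 AR-luc cells, incubated 16 h at 37C. Luciferase reporter luminescence quantified, with multiplexed CellTiter-Fluor readout for cell viability.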

A short description of test [19]: qHTS assay to test for compound auto fluorescence at 590 nm (red) in HepG2 cell free culture (AID 720684). Summed up: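 No cells present: MEM + 10% FBS only. Compound pinned in, red label read (540/590 nm). Activity = fluorescence equivalent to Rose Bengal sodium.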
Test [20] can be described thus: qHTS assay for identifying genotoxic compounds that show differential cytotoxicity against isogenic chicken DT40 cell lines with known DNA damage response pathways - Rad54/Ku70 mutant cell line (AID 743015). Also: nearly all actives have a fitted effect of over 60% in size. Also: potency is read from the fitted curve at half-maximal effect.
Tags tell the direction and shape of the fitted curve or compound fluorescence and quenching.

Androgen receptor (Homo sapiens), sequence (P10275 whole entry, looked up): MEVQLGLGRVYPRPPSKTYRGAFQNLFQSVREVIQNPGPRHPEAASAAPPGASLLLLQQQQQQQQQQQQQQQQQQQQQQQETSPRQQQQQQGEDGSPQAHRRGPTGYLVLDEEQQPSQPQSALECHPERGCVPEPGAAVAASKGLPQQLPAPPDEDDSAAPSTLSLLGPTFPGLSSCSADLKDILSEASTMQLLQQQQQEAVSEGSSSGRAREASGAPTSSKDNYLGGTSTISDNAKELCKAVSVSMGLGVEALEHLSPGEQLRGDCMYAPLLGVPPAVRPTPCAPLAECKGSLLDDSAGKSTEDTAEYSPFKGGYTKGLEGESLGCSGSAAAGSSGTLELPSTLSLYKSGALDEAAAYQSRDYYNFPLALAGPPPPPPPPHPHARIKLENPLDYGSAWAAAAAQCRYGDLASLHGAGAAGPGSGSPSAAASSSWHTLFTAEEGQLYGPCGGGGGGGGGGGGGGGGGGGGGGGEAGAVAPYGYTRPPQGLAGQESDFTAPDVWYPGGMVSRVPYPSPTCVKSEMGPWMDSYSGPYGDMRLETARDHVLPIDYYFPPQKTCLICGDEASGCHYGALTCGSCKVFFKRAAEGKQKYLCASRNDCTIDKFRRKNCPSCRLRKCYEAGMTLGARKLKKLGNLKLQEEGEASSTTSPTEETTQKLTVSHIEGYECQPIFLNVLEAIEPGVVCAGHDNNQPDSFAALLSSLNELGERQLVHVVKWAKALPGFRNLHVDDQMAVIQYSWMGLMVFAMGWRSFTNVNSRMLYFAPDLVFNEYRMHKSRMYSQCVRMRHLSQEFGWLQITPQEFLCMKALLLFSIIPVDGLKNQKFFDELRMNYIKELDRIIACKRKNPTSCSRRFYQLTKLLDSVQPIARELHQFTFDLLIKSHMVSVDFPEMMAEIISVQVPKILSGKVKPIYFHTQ
Glucocorticoid receptor (Homo sapiens), sequence (P04150 whole entry, looked up): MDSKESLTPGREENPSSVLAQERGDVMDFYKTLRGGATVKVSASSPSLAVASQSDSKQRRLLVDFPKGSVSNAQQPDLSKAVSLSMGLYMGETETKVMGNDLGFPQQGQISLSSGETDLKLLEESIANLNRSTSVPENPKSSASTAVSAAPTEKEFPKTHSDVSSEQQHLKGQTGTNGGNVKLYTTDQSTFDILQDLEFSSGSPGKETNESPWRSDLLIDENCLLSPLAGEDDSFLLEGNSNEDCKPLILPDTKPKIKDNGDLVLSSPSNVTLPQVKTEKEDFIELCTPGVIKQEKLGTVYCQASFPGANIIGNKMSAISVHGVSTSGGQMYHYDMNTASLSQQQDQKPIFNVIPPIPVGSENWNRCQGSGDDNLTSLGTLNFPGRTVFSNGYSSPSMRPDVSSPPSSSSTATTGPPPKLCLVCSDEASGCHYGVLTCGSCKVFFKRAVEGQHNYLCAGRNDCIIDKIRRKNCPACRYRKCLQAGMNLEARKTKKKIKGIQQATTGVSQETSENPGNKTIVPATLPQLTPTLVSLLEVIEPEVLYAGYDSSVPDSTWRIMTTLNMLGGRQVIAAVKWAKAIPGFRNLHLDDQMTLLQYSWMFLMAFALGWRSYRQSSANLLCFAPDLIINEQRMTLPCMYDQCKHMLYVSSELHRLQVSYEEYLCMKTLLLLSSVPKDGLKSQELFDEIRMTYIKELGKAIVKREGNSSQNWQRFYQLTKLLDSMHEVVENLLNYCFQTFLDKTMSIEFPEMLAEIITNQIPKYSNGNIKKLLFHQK

`CCCCC1CCCCC(=O)O1` (stereo not given): the molecule was classed as inactive in test [1], in test [3], in [4], in test [6], in test [10] and in [13]. Moreover, the Potency result in test [2], in test [5], in test [7], in test [8], in [9] and in test [11] was “inactive” throughout. In addition, the Potency result in [12] and in test [14] was “inactive” each time.
Turning to `CC1(C)SC(C)(C)SC(C)(C)S1`, the result in test [1], in test [3], in test [4], in test [13], in [16] and in test [18] was inactive. In addition, the Potency entry in [2], in [5], in test [7], in test [11], in [12] and in test [15] was “inactive” each time. Moreover, the Potency result in [17] and in test [14] was “inactive” throughout.
Regarding `CCCCNc1ccccc1`, the Potency result in test [2], in [5], in test [7], in test [8], in test [9] and in [11] was “inactive” in each case. Besides, the Potency result in test [12], in test [20], in test [15], in test [17] and in test [14] was “inactive” in each case. In addition, the result in test [3], in test [4], in [19], in [6], in test [10] and in [13] was inactive. The result in test [18] was inactive.
As to `CC(C)[C@H](N)C(=O)OCCOCn1cnc2c(=O)[nH]c(N)nc21`, the result in test [1], in [3], in [4], in [6], in test [10] and in test [13] was inactive. The Potency entry in [2], in [5], in [7], in [8], in test [9] and in [14] was “inactive” in each case. Further, the Potency in test [11] is 11.9 µM (active); in test [12], 23.7 µM (active); in [20], 26.6 µM (active).
Consider `O=C(O)c1cccc(C(=O)O)n1`, for which the result in test [1], in [3], in test [4], in test [6], in [10] and in test [13] was inactive. The Potency entry in test [2], in test [5], in [7], in test [8], in test [9] and in test [11] was “inactive” in each case. The Potency entry in [12] and in test [14] was “inactive” in each case.
`CCC(C)OC(=O)N1CCCCC1CCO` (stereo not given): the result in test [1], in test [3], in [4] and in test [13] was inactive. For the same molecule, the Potency result in test [2], in [5], in [7], in [11], in test [12] and in test [20] was “inactive” throughout. Also, in test [14], the Potency result was “inactive”.
`CC(C)c1cccc(O)c1`: the call in test [1], in [3], in [4], in [6], in test [10] and in [13] was inactive. Also, the Potency entry in test [2], in test [5], in test [7], in test [8], in test [9] and in test [11] was “inactive” throughout. In addition, the Potency result in test [12], in test [20] and in test [14] was “inactive” each time.
On to `COc1cc(CCC(C)=O)ccc1O`, for which the outcome in test [1], in [3], in test [4], in test [6], in [10] and in [13] was inactive. For the same molecule, in [18], the call was inactive. Further, the Potency result in test [2], in test [5], in test [7], in [8], in [9] and in [11] was “inactive” throughout. For the same molecule, the Potency entry in test [12], in test [17] and in [14] was “inactive” throughout.
For `Cc1nc(-c2ccc(OCC(C)C)c(C#N)c2)sc1C(=O)O`, the call in [1], in test [3], in [4], in test [6], in test [10] and in [13] was inactive. In addition, the call in test [18] was inactive. Moreover, the Potency entry in test [2], in test [5], in test [7], in [8], in test [11] and in test [14] was “inactive” each time. The Potency in test [17] is 1.19 µM (active).
For the molecule `OCC(O)[C@@H](O)[C@H](O)[C@H](O)CO[C@H]1O[C@H](CO)[C@@H](O)[C@H](O)[C@H]1O` (stereo not given in full), the Potency entry in test [2], in [5], in test [7], in test [8], in test [9] and in [11] was “inactive” in each case. In addition, the Potency result in test [12], in test [20] and in [14] was “inactive” in each case. Moreover, the result in test [3], in test [4], in test [19], in test [6], in [10] and in test [13] was inactive.
In the case of `Nc1ccc2cc(S(=O)(=O)O)ccc2c1`, the call in test [1], in test [3], in [4], in [6], in test [10] and in [13] was inactive. The Potency is 31.6 µM (active) in test [2], 31.6 µM [fluorescent] (active) in test [5] and 31.6 µM [fluorescent] (active) in [7]. Also, the Potency entry in [8], in test [9], in test [11], in [12], in test [20] and in [14] was “inactive” in each case.
For `CO[Si](CCCNCCC[Si](OC)(OC)OC)(OC)OC`, the result in test [1], in [3], in test [4], in test [6], in test [10] and in test [13] was inactive. In addition, the Potency entry in [2], in [5], in [7], in [8], in [9] and in [11] was “inactive” in each case. Besides, the Potency result in [12], in test [20] and in test [14] was “inactive” in each case.
In the case of `CCCCC=O`, the outcome in test [1], in test [3], in [4], in [6], in [10] and in test [13] was inactive. Moreover, the Potency result in test [2], in [5], in test [7], in test [8], in test [9] and in test [11] was “inactive” each time. The Potency entry in test [12], in [20] and in [14] was “inactive” in each case.
For `Cc1cc(C)cc(OCC2CNC(=O)O2)c1` (stereo not given), the molecule was classed as inactive in [1], in test [3], in test [4], in test [6], in [10] and in test [13]. Besides, the Potency entry in [2], in [5], in test [7], in [8], in [9] and in test [11] was “inactive” in each case. In addition, the Potency result in [20] and in test [14] was “inactive” each time.
